Screening data from PubChem.
HP1b binding inh: inhibitors of HP1-beta chromodomain binding to methylated histone tails; P83916; AlphaScreen HP1-beta / biotin-H3K9me3 peptide binding; Potency, µM (highest dose often 114 µM), for the others: top-dose activity change, negative = inhibition, actives largely listed as inhibitors; 390,000 tested, 0.56% active; AID 540317; further: nearly all actives have a fitted effect of over 70% in size
Target sequence (P83916 whole entry, looked up): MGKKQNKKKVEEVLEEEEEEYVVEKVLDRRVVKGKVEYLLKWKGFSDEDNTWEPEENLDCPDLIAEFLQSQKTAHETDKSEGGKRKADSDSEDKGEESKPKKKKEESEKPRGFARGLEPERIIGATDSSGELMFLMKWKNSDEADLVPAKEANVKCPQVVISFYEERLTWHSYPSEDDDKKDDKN
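Compound inhibition of the preformed complex between 50 nM HP1-beta and 50 nM biotinylated H3K9me3 peptide was read by AlphaScreen. Buffer was PBS pH 7.4 with 0.01% Tween-20. Incubations ran 30 min at room temperature, with 10 ug/mL donor/acceptor beads.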
BAZ2B block: inhibitors of human BAZ2B bromodomain; Q9UIF8; Potency, µM (doses to about 114 µM), for the others: at the highest dose activity change, negative = inhibition, actives largely listed as inhibitors; 360,000 tested, 4.4% active; AlphaScreen BAZ2B-H3K14Ac peptide displacement; AID 504333; further: on the % scale 0 is the no-effect control and ±100 the full control effect; nearly all actives have a fitted effect of over 60% in size
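Complex of BAZ2B and biotin-H3K14Ac (50 nM apiece) forms over 30 min at RT, then faces library compounds up to 110 uM for another 30 min; AlphaScreen beads added, 20 min dark incubation, luminescence read.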
G9a inh: inhibitors of human histone lysine methyltransferase G9a; G9a H3K9 monomethylation, AlphaScreen, 2 h; Potency, µM (top dose mostly 102 µM), for inactives: at the top dose activity, negative = inhibition, usual class: inhibitors; 350,000 tested, 8.8% active; AID 504332; further: on the % scale 0 is the no-effect control and ±100 the full control effect; nearly all actives have a fitted effect of over 75% in size
Target sequence (Q96KQ7 913-1193 limits assumed): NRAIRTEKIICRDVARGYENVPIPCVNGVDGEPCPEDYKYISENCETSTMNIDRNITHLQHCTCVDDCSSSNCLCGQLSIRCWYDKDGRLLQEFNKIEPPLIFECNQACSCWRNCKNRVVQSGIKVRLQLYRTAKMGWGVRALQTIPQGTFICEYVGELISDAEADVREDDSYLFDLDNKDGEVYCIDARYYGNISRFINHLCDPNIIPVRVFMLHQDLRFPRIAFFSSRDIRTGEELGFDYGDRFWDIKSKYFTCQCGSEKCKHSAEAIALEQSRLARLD
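G9a (20 nM) was preincubated 15 min with compound, then reacted 2 h at room temperature with 500 nM biotin-H3K9 peptide and 20 µM SAM. Monomethyl-H3K9 detected by AlphaScreen using anti-H3K9me1 antibody.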
JMJD2A Tudor: blocks the human JMJD2A Tudor domain. O75164. AlphaScreen JMJD2A-Tudor / H3K4me3 peptide binding. 390,000 tested, 4.4% active. Potency, µM (doses to about 114 µM), inactives show at the top dose activity change, negative = inhibition, usual class: inhibitors; further: on the % scale 0 is the no-effect control and ±100 the full control effect; nearly all actives have a fitted effect of over 50% in size
Sfp PPTase inh: blocks B. subtilis Sfp PPTase activity; Q9F4F7; Biochemical Sfp PPTase activity, qHTS; Potency, µM, for inactives: largest response in the series, negative = inhibition, hits mostly inhibitors; 310,000 tested, 3.5% active; AID 1490;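 further: the enzyme is Sfp with the accession as filed and its product quenches rhodamine fluorescence; 0% = enzyme reaction without inhibitor and -100% = no enzyme wells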
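Step 1, compound plus 15 nM Sfp-PPTase, 15 min, room temperature. Step 2, add rhodamine-CoA (5 uM) and BHQ-2-YbbR (12.5 uM). Step 3, read 525/598 nm fluorescence at 0 and 30 min.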
* = called active by the depositor; u = inconclusive; x = not tested or not shown; ! = a repeat was not active; [ ] = dose if it differs, or a comment. The list is not random: actives were taken first. Their share in the collection is about 12%. The call rests on the fitted dose curve; in most records, active means well fitted curve in the direction sought with a large enough effect; inconclusive means small, poorly fitted or top-dose-only effect, or another doubt; inactive means no such curve, though single readings can be large; an effect the other way counts as inactive or inconclusive. Potency means the concentration at half of the fitted maximal effect.

SMILES	HP1b binding inh	BAZ2B block	G9a inh	JMJD2A Tudor	Sfp PPTase inh
COc1cc(CN2CCNC(=O)C2CC(=O)NCCCC2CCCC2)cc(OC)c1 (stereo unspecified)	21%	-22%	71µM*	-26%	4%
COc1ccc(OC)c(/C=N/NC(=O)CCN2CCN(C(c3ccccc3)c3ccccc3)CC2)c1	-17%	u	10µM*	u	-17%
Cc1cc(O)c(C(c2cccc(F)c2)N2CCN(c3ccccc3)CC2)c(=O)n1Cc1ccco1 (stereo unspecified)	15%[57 µM]	-39%	u	u	x
CCOC(=O)c1[nH]c2c(c1-c1ccc(OC)cc1)C(=O)CC(c1ccc(OC)c(OC)c1)C2 (stereo unspecified)	62%	u	50µM*	-30%	-10%
CN(C)c1cccc(C(=O)Nc2nnc(Cc3ccccc3)s2)c1	4%	-31%	40µM*	u	-8%
CCCCn1cc2c(c1-c1cccc(C)c1)c(=O)n(C)c(=O)n2C	22%	u	x	-24%	u
O=C(NNS(=O)(=O)c1ccccc1[N+](=O)[O-])c1cccc(Cl)c1	23%	-8%	u	28µM*	-3%
CC1CCC(NC(=O)c2ccc(CS(=O)(=O)c3c(Cl)cccc3Cl)o2)CC1 (stereo unspecified)	23%	-13%	8%[59 µM]	-14%	x
COc1ccc(NC(=O)c2ccc(Br)o2)cc1	26%	u	32µM*	-11%	12%
Cn1c(N=NC(=O)c2ccccc2)c(O)c2ccccc21	32µM*	22µM*	u	32µM*	4%
COC(=O)[C@@H]1C=C[C@H](C)[C@H](CCOc2ccccc2)O1	x	x	x	x	18%
Cc1cc2oc(=O)cc(CN3CCCc4ccccc43)c2cc1C	36%	-31%	8.9µM*	-17%	-26%
CCN(CC)c1ccc(NC(=O)Cn2cc3c(n2)CCC(C)C3)c(C)c1 (stereo unspecified)	u	u	4.5µM*	u	-26%
Cc1ccc(S(=O)(=O)N2CCOCC2)cc1NC(=O)COC(=O)CSc1ccc(Br)cc1C	15%	-2%	18µM*	-29%	1%
CCN1CC2=C(OC(N)=C(C#N)C2c2cccs2)/C(=C\c2cccs2)C1 (stereo unspecified)	u	35µM*	45µM*	u	u
CC(C)Cn1c(-c2csc(C(C)C)c2)n[nH]c1=S	-10%	-34%	5µM*	u	-14%
Cc1ccc(C(=O)NN2C(=O)c3ccc(S(=O)(=O)c4ccc(C(=O)O)cc4)cc3C2=O)cc1	3%	-3%	u	16µM*	5%
N#CCNC(=O)C1CC(=O)N(CCc2ccc(F)cc2)C1 (stereo unspecified)	13%	-7%	x	-13%	0%
Cc1ccc2nc(C)cc(N/N=C/c3ccccc3O)c2c1	8%	-34%	16%	-35%	6%
Fc1ccccc1Sc1ccccc1CNC1=NCCN1	u	-10%	7.1µM*	u	-12%
CC(C)(C)c1cc(-c2csc(Nc3ccccc3)[n+]2Cc2ccc(C(=O)O)cc2)cc(C(C)(C)C)c1O	45µM*	40µM*	40µM*	40µM*	14%
CC(C)c1ccc(N(CC(=O)O)S(=O)(=O)c2ccc3[nH]c(=O)c(=O)[nH]c3c2)cc1	62%	-11%	-31%[59 µM]	-22%	x
N#Cc1c(-c2ccccc2)cc(-c2ccccc2)nc1SCC(=O)Nc1ccc(Cl)cc1	43%	12%	u	7%	x
COc1ccc2[nH]c(-c3cccc(F)c3)cc(=O)c2c1	30%	-5%	u	-20%	-1%
CCOC(=O)c1c(NC(=O)CSc2nnc(CNC(=O)c3ccco3)n2C)sc2c1CCC2	6%	u	50µM*	-32%	-14%
SMILES	HP1b binding inh	BAZ2B block	G9a inh	JMJD2A Tudor	Sfp PPTase inh
COc1ccccc1C1c2ccc3ccccc3c2Oc2ncn(CCN(C)C)c(=N)c21 (stereo unspecified)	2%	-33%	u	u	-2%
CCOC(=O)c1c(NC(=O)CSc2nnc(-c3ccccc3C)n2C)sc(C(C)=O)c1C	-17%	50µM*	u	-31%	-16%
Cc1ccc(C)c(S(=O)(=O)N2CCN(c3ncccn3)CC2)c1	96%	-1%	35%	-5%[11.4 µM]	-18%
CCN1CCN(C(=O)c2cc3cc([N+](=O)[O-])ccc3oc2=O)CC1	29%	-2%	u	1%	7%
COc1ccc(CNc2nc3c(-c4ccccc4)nnn3c3ccccc23)cc1	44%	-1%	4%[59 µM]	-13%	x
Oc1c(CN2CCc3ccccc3C2)cc(Cl)c2cccnc12	26%	8.9µM*	45µM*	25µM*	-22%
COC(=O)NC(CC(C)=O)c1cccc(C)c1 (stereo unspecified)	x	x	x	x	-5%
O=C(Nc1ccc(Cl)c(Cl)c1)c1cccnc1	56%	-24%	-9%[0.501 µM]	2%	12%
CCOc1ccc(N2C(=O)C3CC(C)=C(C)CC3C2=O)c([N+](=O)[O-])c1 (stereo unspecified)	26%	-37%	u	-35%	-20%
Cc1ccc(Cn2ccc(=O)c(OCc3c(Cl)cccc3Cl)c2C)cc1	62%	u	81%	15%	18µM*
CC(C)c1ccc2c(c1)C1(NN=C(c3ccccc3)S1)C(=O)N2 (stereo unspecified)	u	10µM*	18µM*	71µM*	-11%
COc1cccc(Nc2nnc(SCc3nc4ccccc4s3)s2)c1	13%	-31%	10µM*	-27%	3%
NS(=O)(=O)c1cccc(NC(=O)CSc2ccccn2)c1	28%	5%	u	-3%	u
Cc1ccc(C(=O)NNC(=O)/C=C\C(=O)O)cc1	40%	u	50µM*	-12%	u
CCCCn1c(=O)[nH]c2c(oc3ccccc32)c1=O	27%	-6%	-2%	0%	1%
N#CC1=C(N)OC2=C(C(=O)CCC2)C12CCN(C(=O)OCc1ccccc1)CC2	28%	-34%	50µM*	-11%[57.1 µM]	-6%
Cc1cc(C)c2nc(N3C(=O)C(O)=C(C(=O)c4ccco4)C3c3ccc(O)cc3)sc2c1 (stereo unspecified)	-8%	u	u	u	x
CN(C(=O)c1cc2nc(-c3ccco3)cc(C(F)(F)F)n2n1)C1CCCCC1	16%	13%	56µM*	6%	50µM*
C=CCn1c(SCC(=O)N2c3ccccc3Sc3ccccc32)nnc1-c1ccco1	-7%	u	u	-34%	-16%
C=CCCC(=O)Nc1nc(C)c(-c2csc(Nc3ccccc3OC)n2)s1	-9%	u	25µM*	u	6%
CN(C)/C=C(\C#N)S(=O)(=O)c1ccccc1	30%	-25%	-6%	-16%	27%
CN(Cc1cc(=O)n2ccsc2n1)C1CCCCC1	27%	-31%	50µM*	-3%	-5%
COc1ccc(N(CC(=O)NC2CCS(=O)(=O)C2)S(=O)(=O)c2ccc(Cl)c(Cl)c2)cc1 (stereo unspecified)	7%	14%	50µM*	-13%	x
